The whole screen tested about 69,000 compounds, of which about 950 (1.4%) showed an effect of 50% or more. Shown is part of a subset that was picked to be rich in strong results.
These molecules were tested on Mycobacterium tuberculosis (assay: Cornell M. t heat shock assay; further: in the data most compounds retested in dose-response had high values).
Assay type: functional, organism-based
Set-up: dose or concentration left out as unconfirmed

Row | SMILES | Percent Effect [%]
1 | CCCn1cc(-c2ccnc(NC3CCCc4ccccc43)n2)c(C)n1 (centres undefined) | 98
2 | CN1CCN(c2nc(-c3cnn(C)c3)cs2)CC1 | -2.615
3 | Cc1n[nH]c(C(=O)NCc2ccnc(OCC(F)(F)F)c2)c1Br | 65.15
4 | Cc1cnn(CC2CCCN2CC(=O)Nc2nc(C)cs2)c1 (centres undefined) | 100.4
5 | Cn1ccnc1C(NCc1ccc(Br)cc1)c1ccccc1 (centres undefined) | 112.1
6 | CNC(=O)CN1CCC2(CCCN(CC3CCOC3)C2)CC1.O=C(O)C(F)(F)F.O=C(O)C(F)(F)F (centres undefined) | 3.829
7 | CC(C)N(C)CC(=O)NC1CCc2nccn2C1 (centres undefined) | -3.465
8 | Cc1cnn(CCNCc2csc(-c3ccco3)n2)c1 | 52.61
9 | c1ccc(-c2nc(CNCCn3cccn3)cs2)cc1 | 37.88
10 | O=C(NCc1cccs1)[C@H]1CO[C@H]2CCN(C3CCCC3)C[C@H]2C1.O=C(O)C(F)(F)F | 16.16
11 | COc1c(CNC(c2cccc(F)c2)c2nccn2C)c(C)nn1C (centres undefined) | -20.66
12 | COc1cc(C(=O)NS(=O)(=O)c2cncc(Br)c2)cc(Cl)c1OC | -14.73
13 | Cn1c(CCN2CCN(CCc3ccccc3)CC2)nc2ccccc21 | 5.82
14 | COCC(=O)N1C[C@@H](OCc2ccncc2)[C@@H]2OCCC[C@@H]21.O=C(O)C(F)(F)F | -15.14
15 | COc1ccnc(CN2CCCC(CCc3ccc(F)cc3)C2)c1OC (centres undefined) | 80.3
16 | Cn1cc(C(=O)N2CC[C@@H]3[C@@H]2CCN3Cc2cccnc2)cn1.O=C(O)C(F)(F)F.O=C(O)C(F)(F)F | -1.797
17 | COc1cccc(CN2CCC3(CC2)CCN(C(=O)[C@@H]2CCCO2)C3)c1.O=C(O)C(F)(F)F | -4.383
18 | Cc1cnccc1CN1CC[C@H](Oc2cccc(F)c2)[C@@](C)(O)C1 | 101.8
19 | CCCN1CCN(Cc2cc(Cl)cc(Cl)c2)[C@H]2CS(=O)(=O)C[C@H]21 | 31.79
20 | COCCC(=O)NC1CCN(CC2(c3cccc(F)c3)CCCC2)CC1.Cl | 23.79
21 | COCC1CC2(CCN(Cc3ccncc3)CC2)CN1C(C)C.O=C(O)C(F)(F)F.O=C(O)C(F)(F)F.O=C(O)C(F)(F)F (centres undefined) | -9.126
22 | CC(=O)N1N=C(c2ccccc2)OC1C(=O)NCC(=O)OC(C)(C)C (centres undefined) | 21.44
23 | Cl.O=C1N(Cc2cccc(Cl)c2)CCC12CCCNC2 (centres undefined) | -6.247
24 | CCOCCCn1c(NC(=O)c2ccc(C)nc2)nc2ccccc21 | 25.39
25 | CS(=O)(=O)NCC1CCCCN1Cc1ccccc1C#N (centres undefined) | -5.634

Row | SMILES | Percent Effect [%]
26 | Cc1ncc2c(n1)CCCC2NC(=O)c1cnn(Cc2ccccc2)c1 (centres undefined) | -15.56
27 | COc1ccccc1CC(=O)NCc1c(C)nc2cc(=O)[nH]n2c1C | 71.9
28 | CCNC(c1ccc(Br)cc1)c1cccnc1 (centres undefined) | 0.8227
29 | COCCN1CCOCC12CCN(C(=O)c1ccoc1)CC2.O=C(O)C(F)(F)F | -24.79
30 | COc1cccc(CNC2CCc3ccc(C)cc32)n1 (centres undefined) | 6.41
31 | O=C(C1=CCCC1)N1CCC2(CC1)CC(Oc1cccnc1)CO2.O=C(O)C(F)(F)F (centres undefined) | -14.4
32 | Cc1cnc(C(=O)N2CCCC(c3c(C)c(=O)nc4n3CCC4)C2)cn1.Cl (centres undefined) | -2.984
33 | Br.O=C(CN(C1=NCCCC1)c1ccccc1)c1ccc(OC(F)F)cc1 | 95.91
34 | COCCN1C(=O)CC(N2CCN(c3ccccc3)CC2)C1=O (centres undefined) | 12.72
35 | CC(C)Cc1cc(C(=O)NC(C)(C)c2nnc(N)s2)n(C)n1 | 18.34
36 | COCCO[C@H]1CCN(Cc2ccsc2)[C@H]1Cc1cccnc1.O=C(O)C(F)(F)F.O=C(O)C(F)(F)F | -33.79
37 | C=C1C(C)(C)[C@H]2CC[C@]1(C(=O)N1CCC(n3cc(CCO)nn3)CC1)C2 | -7.185
38 | O=C(N1CCCC1)N1CCc2onc(COc3cccnc3)c2C1.O=C(O)C(F)(F)F | -4.712
39 | COc1ncc(-c2ccc(O)cc2)c(OC)n1 | -3.595
40 | COCc1ncn2c1CN(C(=O)c1cccc3cccnc13)CC2.O=C(O)C(F)(F)F | -14.48
41 | CC(C)c1cc2c(s1)NC(c1ccccc1)NC2=O (centres undefined) | 16.99
42 | COc1ccc(N2CCN(C(=O)Cn3nccc3C)CC2(C)C)cc1 | 16.6
43 | Cc1ccc(CN2CC[C@H]3OCC[C@@H](C(=O)N4CCCCO4)[C@@H]3C2)o1.O=C(O)C(F)(F)F | -16.6
44 | COc1ccncc1NCc1ccsc1 | -12.4
45 | COCCN(C/C=C/c1ccccc1)Cc1[nH]cnc1C | -1.061
46 | CC(O)CN1CC(C)(C)CN(C(=O)CCc2ccccc2)CC1=O (centres undefined) | 50.7
47 | COCCNC(=O)[C@@]12CCO[C@@H]1CCN(Cc1cc(C)on1)C2.O=C(O)C(F)(F)F | -5.953
48 | CCC(=O)Nc1ccc2c(c1)C1(CCOCC1)CN2CCOC.O=C(O)C(F)(F)F | 46.17
49 | CCc1ccc(CN2CCC3(CC2)CC(N2CCN(C)CC2)CO3)cc1.O=C(O)C(F)(F)F (centres undefined) | 2.884
50 | Cc1cc(C(=O)N2CCN(c3nc4ccccc4s3)CC2)no1 | -15.49

Row | SMILES | Percent Effect [%]
51 | Cc1nc(CN2C[C@@H]3COC[C@]3(COCC(=O)N(C)C)C2)cs1.O=C(O)C(F)(F)F | -21.91
52 | CC(C)NC(=O)C1(CC2CC(c3ccc(F)cc3)=NO2)CCNCC1.O=C(O)CC(O)(CC(=O)O)C(=O)O (centres undefined) | -19.28
53 | c1ccc(Oc2ccc(OC34CCCN(CC3)C4)cc2)cc1 (centres undefined) | 98.13
54 | CC(C)C(=O)N1CCC[C@]2(C(=O)N(C)C)CN(c3ccccn3)C[C@@H]2C1.O=C(O)C(F)(F)F | -34.76
55 | Cc1ccc(CN2CC(O)CN(C(=O)OCC(C)C)CC2=O)cc1 (centres undefined) | 52.29
56 | COc1ccc(CNC(=O)CN2CCc3ccccc32)cc1 | -48.79
57 | CN(C)C(=O)COCC1CN(Cc2cccs2)Cc2ncn(C)c21.O=C(O)C(F)(F)F.O=C(O)C(F)(F)F (centres undefined) | -34.33
58 | Cn1ccnc1CN1CCC2(CC(=O)N(c3cncnc3)C2)C1.O=C(O)C(F)(F)F (centres undefined) | 8.638
59 | Cc1cnccc1CN1CC[C@@](C)(O)[C@H](Oc2cccc(F)c2)C1 | -11.46
60 | CCS(=O)(=O)N1CC(=O)N(Cc2ccccc2OC)CC(O)C1 (centres undefined) | 62.67
61 | Cn1ccnc1-c1noc(NCc2ccc(Br)cc2)n1 | -1.325
62 | CC(NC(=O)NCc1ccccc1)(C(=O)O)c1ccco1 (centres undefined) | -8.455
63 | COc1ccc(-c2nnc(CNCCn3cccn3)o2)cc1 | -11.96
64 | CCN(CC)Cc1cn2c(n1)CN(Cc1c(C)noc1C)CC2.O=C(O)C(F)(F)F.O=C(O)C(F)(F)F | -4.28
65 | COc1ccc2[nH]cc(C(=O)CNc3nc(C)cs3)c2c1.I | 4.496
66 | Cn1nnc2c1C(COCc1ccccn1)CN(Cc1ccoc1)C2.O=C(O)C(F)(F)F.O=C(O)C(F)(F)F (centres undefined) | -16.51
67 | Cl.Cn1ccnc1N1CCN(C(=O)Cc2ccccc2)CC1 | -7.185
68 | OC(CN1CCN(CC2CCCCC2)CC1)c1ccccc1 (centres undefined) | 50.33
69 | CC1Cc2cc(-c3cncn3CC(=O)NC(C)(C)C)ccc2N1C.Cl (centres undefined) | -7.03
70 | CCc1ccc(CN2C[C@H](OCC(=O)N(C)C)[C@H]3COC[C@H]32)o1.O=C(O)C(F)(F)F | 13.05
71 | CCc1ccc(CN2CC[C@H]3[C@H]2CC(=O)N3Cc2cccc(C)n2)o1.O=C(O)C(F)(F)F.O=C(O)C(F)(F)F | -1.259
72 | Cc1noc(C)c1CN1CCC2(CC1)C(c1cnn(C)c1)CC(=O)N2C.O=C(O)C(F)(F)F (centres undefined) | 38.42
73 | Cc1nc(N2CCCC2)nc2c1CCN(Cc1nccn1C)CC2.O=C(O)C(F)(F)F | -10.58
74 | COCC1c2c(cnn2C)CCN1Cc1ccc(C)cc1.O=C(O)C(F)(F)F.O=C(O)C(F)(F)F (centres undefined) | -35.12
75 | COc1ccc(CN(C(=O)C2CCCS2)c2ccncc2)cc1 (centres undefined) | 99.59

Row | SMILES | Percent Effect [%]
76 | Cc1ccc(N2CCC(c3cc(Cc4ccccc4)n[nH]3)CC2)nn1 | 6.303
77 | CCc1noc(CS(=O)(=O)Cc2ccccc2Cl)n1 | 95.51
78 | CC(=O)N1CCO[C@@H]2CN(S(=O)(=O)c3cccnc3)C[C@@H]2C1.O=C(O)C(F)(F)F | 22.17
79 | Cc1noc(C)c1CN1CC[C@H]2OCC[C@@]2(C(=O)N(C)C)C1.O=C(O)C(F)(F)F | -9.212
80 | O=C(O)C(F)(F)F.O=C(c1ccco1)N1CCCC12CCN(c1ncccn1)CC2 | -4.902
81 | CC(C)(C)c1cc(CN2C[C@H]3CC[C@@H]2CN(Cc2cscn2)C3)n[nH]1 | 92.4
82 | CN(Cc1nc(COc2ccccc2)no1)CC1Cc2ccccc2O1 (centres undefined) | 29.18
83 | Cc1nn(C)c(C)c1S(=O)(=O)N1CC[C@H]2O[C@@H](C)C[C@H]2C1.O=C(O)C(F)(F)F | 4.759
84 | Cc1oncc1C(=O)N[C@@H]1CN(Cc2ccco2)C[C@@H]2CCCO[C@@H]21.O=C(O)C(F)(F)F | 4.265
85 | Cc1cc(C)n(-c2nc(NCCCO)c3c4c(sc3n2)CCCC4)n1 | 101.1
86 | Cc1oc(-c2ccsc2)nc1CNC(C)Cn1cccn1 (centres undefined) | -16.19
87 | Cc1cc(-n2cnnn2)n2ncnc2n1 | -4.919
88 | CN(Cc1cncnc1)[C@@H]1CN(C(=O)C2CC2)[C@@H]2CCCO[C@H]12.O=C(O)C(F)(F)F | 8.478
89 | CCn1ncc(-c2cc(C(F)(F)F)nc(N3CCC(N)CC3)n2)c1C | 23.29
90 | O=C(N[C@H]1CCCC[C@@H]1O)c1ccc(-c2nc3ccccc3[nH]2)cc1 | 47.47
91 | Cc1csc(NC(=O)c2cnc(C3CCCN3)cn2)n1.Cl (centres undefined) | 82.89
92 | Cc1cnn(CC2CCCCN2CC(=O)Nc2nncs2)c1 (centres undefined) | 18.17
93 | Cc1cc2cccc(NC(=O)N3CC[C@@H]4CC[C@H](C3)N4C)c2o1 | 25.84
94 | CC(=O)c1c(C)nn(CC(=O)Nc2ccc(F)cc2)c1C | 21.2
95 | COc1nc2cc(C)ccc2cc1CN(C)Cc1n[nH]c2c1CCCC2 | 2.274
96 | CCn1ccnc1CN1CCN(c2cc(C)nc(C3CCCN3)c2)CC1.Cl (centres undefined) | -8.62
97 | Cc1noc(C)c1CN1CCc2ncnc(-c3cccnc3)c2CC1.O=C(O)C(F)(F)F.O=C(O)C(F)(F)F | 12.88
98 | Cl.Cl.O=C(NCc1cncc2c1CCN(CC1CCOC1)C2)c1ccco1 (centres undefined) | 5.54
99 | O=C(CCC(=O)N1CCC(c2noc3cc(F)ccc23)CC1)NC1CC1 | 83.45
